Measurements taken from the supplement of paper PMC12645437, “Orthogonal IMiD-Degron Pairs Induce Selective Protein Degradation in Cells” (ACS Chemical Biology, 2025).
Whole data set: some 8,300 sequences, median “log2 fold change of degron read counts, EGFP-low vs EGFP+ sorted cells (limma voom), compound-induced degradation” near -1.1, cut for the highest 2% near 3.2. The full list was thinned out, with the highest values kept by preference.

T1: CRBN, Q96SW2
T1 chain: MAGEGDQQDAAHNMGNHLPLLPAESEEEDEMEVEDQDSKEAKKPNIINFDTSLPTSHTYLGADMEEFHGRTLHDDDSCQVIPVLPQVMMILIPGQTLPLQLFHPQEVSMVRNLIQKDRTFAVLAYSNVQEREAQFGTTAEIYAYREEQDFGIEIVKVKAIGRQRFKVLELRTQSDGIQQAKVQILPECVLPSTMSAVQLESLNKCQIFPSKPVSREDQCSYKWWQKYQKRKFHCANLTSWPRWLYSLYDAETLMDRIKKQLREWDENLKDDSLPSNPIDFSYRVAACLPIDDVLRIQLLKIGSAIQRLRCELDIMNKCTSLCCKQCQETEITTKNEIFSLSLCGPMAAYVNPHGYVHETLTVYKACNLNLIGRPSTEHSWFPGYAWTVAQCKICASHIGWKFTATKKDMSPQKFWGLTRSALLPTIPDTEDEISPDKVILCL

B1: 46F_47E_49N_50Q_52G_53R_54A_55F_67L_, Q9UKT9 (peptide)
chain: FECNQCGRAFTQKGNLLRHIKL
B2: 46L_47Q_49N_50Q_52G_53F_54P_55C_67L_, Q9UKT9 (peptide)
chain: LQCNQCGFPCTQKGNLLRHIKL
B3: 46F_47Q_49D_50Q_52G_53A_54L_55F_67L_, Q9UKT9 (peptide)
chain: FQCDQCGALFTQKGNLLRHIKL
B4: 46F_47G_49P_50Q_52G_53A_54M_55F_67L_, Q9UKT9 (peptide)
chain: FGCPQCGAMFTQKGNLLRHIKL
B5: 46L_47I_49E_50I_52G_53F_54V_55C_67L_, Q9UKT9 (peptide)
chain: LICEICGFVCTQKGNLLRHIKL
B6: 46F_47E_49N_50Q_52G_53A_54N_55F_67L_, Q9UKT9 (peptide)
chain: FECNQCGANFTQKGNLLRHIKL
B7: 46F_47T_49D_50I_52G_53A_54Q_55F_67L_, Q9UKT9 (peptide)
chain: FTCDICGAQFTQKGNLLRHIKL
B8: 46F_47H_49D_50I_52G_53A_54Q_55F_67L_, Q9UKT9 (peptide)
chain: FHCDICGAQFTQKGNLLRHIKL
B9: 46F_47L_49D_50I_52G_53A_54Q_55F_67L_, Q9UKT9 (peptide)
chain: FLCDICGAQFTQKGNLLRHIKL
B10: 46F_47Q_49D_50I_52G_53A_54Q_55F_67L_, Q9UKT9 (peptide)
chain: FQCDICGAQFTQKGNLLRHIKL
B11: 46F_47Y_49D_50I_52G_53A_54Q_55F_67L_, Q9UKT9 (peptide)
chain: FYCDICGAQFTQKGNLLRHIKL
B12: 46F_47F_49D_50I_52G_53A_54Q_55F_67L_, Q9UKT9 (peptide)
chain: FFCDICGAQFTQKGNLLRHIKL
B13: 46F_47C_49D_50I_52G_53A_54Q_55F_67L_, Q9UKT9 (peptide)
chain: FCCDICGAQFTQKGNLLRHIKL
B14: 46F_47W_49D_50I_52G_53A_54Q_55F_67L_, Q9UKT9 (peptide)
chain: FWCDICGAQFTQKGNLLRHIKL
B15: 46F_47D_49D_50I_52G_53A_54Q_55F_67L_, Q9UKT9 (peptide)
chain: FDCDICGAQFTQKGNLLRHIKL
B16: 46F_47S_49P_50Q_52G_53A_54R_55F_67L_, Q9UKT9 (peptide)
chain: FSCPQCGARFTQKGNLLRHIKL
B17: 46L_47R_49P_50I_52G_53F_54H_55C_67L_, Q9UKT9 (peptide)
chain: LRCPICGFHCTQKGNLLRHIKL
B18: 46F_47E_49E_50I_52G_53H_54T_55F_67L_, Q9UKT9 (peptide)
chain: FECEICGHTFTQKGNLLRHIKL
B19: 46F_47E_49N_50V_52G_53A_54C_55F_67L_, Q9UKT9 (peptide)
chain: FECNVCGACFTQKGNLLRHIKL
B20: 46F_47Y_49E_50I_52G_53A_54I_55F_67L_, Q9UKT9 (peptide)
chain: FYCEICGAIFTQKGNLLRHIKL
B21: 46F_47F_49E_50I_52G_53A_54I_55F_67L_, Q9UKT9 (peptide)
chain: FFCEICGAIFTQKGNLLRHIKL
B22: 46F_47N_49E_50I_52G_53A_54I_55F_67L_, Q9UKT9 (peptide)
chain: FNCEICGAIFTQKGNLLRHIKL
B23: 46F_47A_49E_50I_52G_53A_54I_55F_67L_, Q9UKT9 (peptide)
chain: FACEICGAIFTQKGNLLRHIKL
B24: 46F_47G_49E_50I_52G_53A_54I_55F_67L_, Q9UKT9 (peptide)
chain: FGCEICGAIFTQKGNLLRHIKL
B25: 46F_47H_49E_50I_52G_53A_54I_55F_67L_, Q9UKT9 (peptide)
chain: FHCEICGAIFTQKGNLLRHIKL
B26: 46F_47W_49E_50I_52G_53A_54I_55F_67L_, Q9UKT9 (peptide)
chain: FWCEICGAIFTQKGNLLRHIKL
B27: 46F_47D_49E_50I_52G_53A_54I_55F_67L_, Q9UKT9 (peptide)
chain: FDCEICGAIFTQKGNLLRHIKL
B28: 46F_47I_49E_50I_52G_53A_54I_55F_67L_, Q9UKT9 (peptide)
chain: FICEICGAIFTQKGNLLRHIKL
B29: 46F_47S_49E_50I_52G_53A_54I_55F_67L_, Q9UKT9 (peptide)
chain: FSCEICGAIFTQKGNLLRHIKL
B30: 46F_47R_49E_50I_52G_53A_54I_55F_67L_, Q9UKT9 (peptide)
chain: FRCEICGAIFTQKGNLLRHIKL
B31: 46F_47E_49E_50I_52G_53A_54I_55F_67L_, Q9UKT9 (peptide)
chain: FECEICGAIFTQKGNLLRHIKL

Biological target: T1, CRBN, Q96SW2
Assay: log2 fold change of degron read counts, EGFP-low vs EGFP+ sorted cells (limma voom), compound-induced degradation; higher = more compound-induced degradation of the degron-EGFP fusion; degrons are variants of IKZF1/3 zinc finger 2; compound dose not given here
Conditions: Jurkat, 18 h
Procedure: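 Pooled library of 8380 IKZF3 ZF2 degron mutants (positions 146-167 varied within the IKZF3 130-189 degron; only the varied core is printed, flanks not printed) fused to EGFP with IRES-mCherry, lentivirally expressed in Jurkat cells. mCherry+ cells were treated with one IMiD compound for 18 h (dose not stated) and FACS-sorted into EGFP-low and EGFP+ populations. Degron sequences were counted by NGS, and log2FC (EGFP-low vs EGFP+) was estimated by limma voom over 3 biological replicates.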

[1] = compound: compound 19 (5-tert-butyl-thalidomide)
[2] = compound: compound 22 (5-morpholino-thalidomide)
[3] = compound: compound 33 (diphenyl IMiD analogue)
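Also: pooled lentiviral library of zinc finger degron-EGFP fusions in mCherry-positive Jurkat cells, FACS-sorted after compound exposure, with degron abundance counted by next-generation sequencing.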

Sequence	log2 fold change of degron read counts [1]	log2 fold change of degron read counts [2]	log2 fold change of degron read counts [3]	log2 fold change of degron read counts (compound: thalidomide)
B1	-3.75	-4.2	-2.96	-3.19
B2	-2.34	-3	-2.68	-1.74
B3	-3.22	-2	-1.8	-0.219
B4	1.86	-1.68	0.259	-2.04
B5	-0.507	0.245	1.34	1.57
B6	-3.06	-3.6	-1.14	-1.62
B7	-0.504	1.41	1.33	1.15
B8	1.04	1.14	-0.0246	-1.24
B9	-0.363	-1.53	0.682	0.0613
B10	-0.785	1.6	1.09	2.9
B11	3.18	3.55	2.11	-0.00703
B12	3.41	3.28	1.67	0.0187
B13	1.75	1.58	1.41	0.205
B14	2.88	3.68	1.52	0.174
B15	0.389	-1.35	-1.71	-1.04
B16	0.264	-0.514	-0.493	-0.61

Sequence	log2 fold change of degron read counts [1]	log2 fold change of degron read counts [2]	log2 fold change of degron read counts [3]	log2 fold change of degron read counts (compound: thalidomide)
B17	-0.0105	0.25	1.59	2.32
B18	-3.53	-3.12	-2.68	-2.57
B19	-1.77	-2.3	0.438	0.297
B20	3.43	3.53	2.4	0.401
B21	3.4	3.61	1.62	0.938
B22	0.366	-0.376	-0.467	-0.484
B23	3.52	1.96	0.532	0.207
B24	2.93	2.72	1.73	0.804
B25	1.06	0.746	0.49	-0.388
B26	3.17	3.55	2.41	0.519
B27	-0.448	-0.893	-0.134	-0.014
B28	-0.706	0.427	2.23	1.71
B29	2.19	1.4	1.65	0.91
B30	-1.64	-0.637	1.17	1.56
B31	-1.24	-1.08	1.05	2.4
